Records with an inconclusive call do not appear. Where a call stands in place of a potency, no number is given. Calls of active or inactive are those of the source. The call rests on the fitted dose curve; in most records, active means well fitted inhibition curve with a large enough effect; inconclusive means small, poorly fitted or top-dose-only effect; inactive means flat fitted curve, though single readings scatter.
What was measured:
Test in all cases: qHTS profiling for inhibitors of Plasmodium falciparum proliferation (AID 504749); further: nearly all actives have a fitted effect of over 60% in size
Conditions in all cases: P. falciparum in erythrocytes, SYBR Green DNA, 72 h; series mostly up to 28.7 µM
CP291 = test system: CP291
How it was run: (§1)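 Readout was DNA-dye fluorescence from lysed cultures, ex 485/em 535 nm. Parasitized red cells had grown 72 h with compound; data scaled between 0.29 uM artemisinin and DMSO wells and corrected using vehicle-only plates.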

CP297 = test system: CP297
How it was run: as §1

CP305 = test system: CP305
How it was run: as §1

CP315 = test system: CP315
How it was run: as §1

CP325 = test system: CP325
How it was run: as §1

CP329 = test system: CP329
How it was run: as §1

CP335 = test system: CP335
How it was run: as §1

DFO2036 = test system: DFO2036
How it was run: as §1

DIV14 = test system: DIV14
How it was run: as §1

DIV17 = test system: DIV17
How it was run: as §1

DIV30 = test system: DIV30
How it was run: as §1

Dd2 = test system: Dd2
How it was run: as §1

ECU = test system: ECU
How it was run: as §1

FAB9 = test system: FAB9
How it was run: as §1

GB4 = test system: GB4
How it was run: as §1

HB3 = test system: HB3
How it was run: as §1

ICS = test system: ICS
How it was run: as §1

N140 = test system: N140
How it was run: as §1

P93_24 = test system: P93_24
How it was run: as §1

JCK = test system: JCK
How it was run: as §1
Potency means the concentration at half of the fitted maximal effect.

Compound | Potency (CP291) | Potency (CP297) | Potency (CP305) | Potency (CP315) | Potency (CP325) | Potency (CP329) | Potency (CP335) | Potency (DFO2036) | Potency (DIV14) | Potency (DIV17) | Potency (DIV30) | Potency (Dd2) | Potency (ECU) | Potency (FAB9) | Potency (GB4) | Potency (HB3) | Potency (ICS) | Potency (N140) | Potency (P93_24) | Potency (JCK)
CC(C)=CCC/C(C)=C/CC/C(C)=C/CC/C=C(\C)CC/C=C(\C)CCC=C(C)C | inactive | inactive | inactive | inactive | inactive | inactive | inactive | inactive | inactive | inactive | inactive | inactive | inactive | 1e-05 µM (active) | inactive | inactive | inactive | inactive | inactive | –
Cc1cc2nc3c(=O)[nH]c(=O)nc-3n(C[C@H](O)[C@H](O)[C@H](O)COP(=O)(O)OP(=O)(O)OC[C@H]3O[C@@H](n4cnc5c(N)ncnc54)[C@H](O)[C@@H]3O)c2cc1C | inactive | inactive | inactive | inactive | inactive | inactive | inactive | inactive | inactive | inactive | – | inactive | inactive | inactive | inactive | inactive | inactive | inactive | inactive | inactive
O=C(O)CCC/C=C\C[C@@H]1[C@@H](/C=C/[C@@H](O)COc2cccc(Cl)c2)[C@H](O)C[C@@H]1O | inactive | inactive | inactive | inactive | inactive | inactive | inactive | inactive | inactive | – | inactive | inactive | inactive | inactive | inactive | inactive | – | inactive | inactive | inactive
[O]=[Bi][O]C(=O)[O][Bi]=[O] | inactive | inactive | inactive | inactive | inactive | inactive | inactive | inactive | inactive | inactive | inactive | inactive | inactive | inactive | inactive | inactive | – | inactive | inactive | inactive
CCCC(=O)O | inactive | inactive | inactive | inactive | inactive | inactive | inactive | inactive | inactive | inactive | inactive | inactive | inactive | inactive | inactive | inactive | inactive | inactive | inactive | inactive
C[C@]12CC[C@@H]3c4ccc(OC(=O)c5ccccc5)cc4CC[C@H]3[C@@H]1CC[C@@H]2O | inactive | inactive | inactive | inactive | inactive | inactive | 12 µM (active) | inactive | inactive | inactive | inactive | – | inactive | inactive | inactive | inactive | 11.2 µM (active) | inactive | inactive | inactive
CCN(CC)CCOc1ccccc1OC | inactive | inactive | inactive | inactive | inactive | inactive | inactive | inactive | inactive | inactive | inactive | inactive | inactive | inactive | – | inactive | inactive | inactive | inactive | inactive
CC12CCC(C[N+](C)(CCC[N+](C)(C)C)C1)C2(C)C (configuration not stated) | inactive | inactive | inactive | inactive | inactive | inactive | inactive | inactive | inactive | inactive | inactive | inactive | inactive | inactive | inactive | inactive | inactive | inactive | inactive | inactive
CC(CNC(=O)c1cccnc1)NC(=O)c1cccnc1 (configuration not stated) | inactive | inactive | inactive | inactive | inactive | inactive | inactive | inactive | inactive | inactive | inactive | inactive | inactive | inactive | inactive | inactive | inactive | inactive | inactive | inactive
O=C(O)CCC/C=C\C[C@@H]1[C@@H](/C=C/[C@@H](O)COc2cccc(C(F)(F)F)c2)[C@H](O)C[C@@H]1O | inactive | inactive | inactive | inactive | inactive | inactive | inactive | inactive | inactive | inactive | inactive | inactive | inactive | inactive | inactive | inactive | – | – | inactive | inactive
O=C1c2ccccc2CN2C(=O)c3ccccc3CN12 | inactive | inactive | inactive | inactive | inactive | inactive | inactive | inactive | inactive | – | inactive | inactive | – | inactive | inactive | inactive | inactive | inactive | inactive | inactive
Oc1cc(O)cc(O)c1 | inactive | inactive | inactive | inactive | inactive | inactive | inactive | inactive | inactive | inactive | inactive | inactive | inactive | inactive | inactive | inactive | inactive | inactive | inactive | inactive
CC1=CC(=C(c2ccc(N)cc2)c2ccc(N)cc2)C=CC1=N | 3.01 µM (active) | 4.78 µM (active) | 4.26 µM (active) | 4.78 µM (active) | 6.01 µM (active) | 4.78 µM (active) | 2.13 µM (active) | 2.82 µM (active) | 1.07 µM (active) | 1.35 µM (active) | 5.36 µM (active) | 2.82 µM (active) | 2.24 µM (active) | 11.2 µM (active) | 536 nM (active) | 8.91 µM (active) | 1.26 µM (active) | 2.24 µM (active) | 2.51 µM (active) | –
CC1CCCCN1CCCOC(=O)c1ccccc1 (configuration not stated) | inactive | inactive | inactive | inactive | inactive | inactive | inactive | inactive | inactive | inactive | inactive | inactive | inactive | inactive | – | inactive | inactive | inactive | inactive | inactive

— PubChem BioAssay (NCATS)
